FMDV antiviral = foot and mouth disease virus antiviral activity. 410,000 compounds, 1.2% hits. Potency, µM (top dose mostly 57.9 µM), inactives show at the top dose activity change, negative = inhibition, most hits filed as inhibitors. FMDV antiviral cell-based qHTS; calls by dose curve; tested in HEK293T cells; further: read-out not given here; potency means the concentration at half of the fitted maximal effect; on the % scale 0 is the no-effect control and ±100 the full control effect; nearly all actives have a fitted effect of over 45% in size
CHX counter = counter-screen for Shiga toxin inhibitors: cycloheximide protein synthesis inhibition; cell reporter, cycloheximide protein synthesis inhibition counterscreen; AID 2314; max response, %; 300,000 compounds, 12% hits; in the data active means max response mostly above about 13%, no sharp cut-off; inactive means mostly below about 14%; further: read at 38.3 µM for the half of the compounds with a filed dose; 0% is about no effect
Sm TGR inh = blocks Schistosoma mansoni thioredoxin glutathione reductase. Q962Y6. Potency, µM (top dose mostly 114 µM), for inactives: top-dose activity change, negative = inhibition, usual class: inhibitors. purified TGR, DTNB reduction, TNB absorbance 405 nm. AID 485364. 360,000 compounds, 3% hits; active means well fitted inhibition curve with a large enough effect; inconclusive means small, poorly fitted or top-dose-only effect; inactive means no such curve, though single readings can be large or run the other way; further: potency means the concentration at half of the fitted maximal effect; on the % scale 0 is the no-effect control and ±100 the full control effect; nearly all actives have a fitted effect of over 60% in size
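Kinetic colorimetric format: TGR-catalysed, NADPH-driven DTNB reduction monitored via TNB absorbance. Enzyme dispensed at 20 nM; compound exposure 15 min at room temperature before reaction start.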
Shiga toxin inh = Shiga toxin inhibition; Vero cells, Shiga toxin protein synthesis inhibition reporter; inhibition, % at 38.7 µM; 290,000 compounds, 9.2% hits; in the data active means inhibition mostly above about 28%, no sharp cut-off; inactive means mostly below about 43%; further: 0% is about no effect
The depositor's hits bear a star; ? = inconclusive; . = no result given; ! = a repeat was not active. In the library only some 12% were active in any assay of this set; here they are far more common.

SMILES	FMDV antiviral	CHX counter	Sm TGR inh	Shiga toxin inh
O=C(Nc1ccccc1OC(=O)c1ccc(Cl)cc1)c1ccc(Cl)cc1	54.4%	36.5*	0.4%	33.9*
CCOc1ccc(NC(=O)c2ccc(CC)s2)c([N+](=O)[O-])c1	49.4%	23.3*	2.7%	34.0*
O=C(NNC1=Nc2ccccc2SC1)c1ccccc1F	-2.7%	39.3*	-1.2%	71.9*
S=C(Nc1ccc(Cl)cc1)Nc1ccc2c(c1)OCCO2	31.3%	38.6*	?	58.5*
CC(=C/C(=O)O)/C=C/c1ccc(Cl)o1	-9.2%	50.3*	0.0%	78.1*
O=C(c1cnccn1)N1CCC2(CC1)CN(Cc1nccs1)C2	0.8%	.	.	.
CC(=O)c1ccc(NC(=O)CSc2ccc(-c3ccco3)nn2)cc1	3.8%	19.7	22.4µM*	-6.0
COc1cc2nc(N3CCN(c4cc(C)ccc4C)CC3)nc(N)c2cc1OC	25.1µM*	-15.0	14.4%	-21.2
CCC(=O)c1ccc(OCc2ccc(C#N)cc2)cc1	29.9%	28.4*	10.2%	77.4
Cc1cccc(Cc2nnc(CCC(=O)N3CCCCC3c3nccs3)o2)c1 (centres undefined)	4.6%	6.0	8.4%	15.8
Cc1nn(-c2ccc(Cl)cc2)c2nc(-c3cccnc3)cc(C(F)(F)F)c12	-9.8%	.	-9.0%	.
CCCOC(=O)c1ccc(NC(=O)CCC(=O)OCC)cc1	41.7%	28.8*	0.8%	78.5*
Brc1ccccc1-c1nnc(COc2cccc3cccnc23)o1	15.9%	14.2	-26.2%	34.3
CS(=O)(=O)Nc1cccc(-c2ccc3ncnc(N4CCOCC4)c3c2)c1	-13.0%	.	.	.
CC(CNC(=O)c1ccc(CSc2nc3ccncc3n2Cc2cccc(F)c2)cc1)c1ccccc1 (centres undefined)	?	.	14.5%	.
Cc1ccc(Cl)cc1N1CCN(C(=O)CCS(=O)(=O)c2cc(Br)cc3c2N(C(=O)C2CC2)CC3)CC1	-12.0%	.	-3.3%	.
CCc1cccc(CC)c1NC(=O)CCS(=O)(=O)c1ccc(Br)s1	-18.6%	.	0.5%	.
COc1ccc(-c2cc3c(=O)n(CC(=O)Nc4ccc(Br)c(C)c4)ccn3n2)cc1OC	-11.5%	.	0.9%	.
Cc1cccc(C(=O)O/N=C(\N)Cc2cccc3ccccc23)c1	?	-0.8	-22.8%	-5.7
CC1=CN2C(=N)/C(=C\c3cn(CCCOc4ccccc4)c4ccccc34)C(=O)N=C2S1	-28.2%	11.7*	-1.6%	10.5
COC(=O)Nc1ccc(Oc2ccccc2)cc1	19.0%	9.6*	8.3%	23.9
O=C(COCc1cc(-c2cccs2)on1)NCc1ccccc1Cl	4.6%	.	-2.5%	.
Cc1ccc(C2c3[nH]c4ccccc4c3CCN2C(=O)Nc2ccc(C)c(C)c2)cc1 (centres undefined)	6.3%	.	3.2%	.
CCOC(=O)c1ccc(NC(=O)CCOc2ccccc2)cc1	9.2%	8.8	0.5%	22.4
Cc1ccc(OCC(=O)Nc2ccc3c(c2)nc(CCN2CCN(c4ccccn4)CC2)n3C)cc1	3.55µM*	.	.	.
SMILES	FMDV antiviral	CHX counter	Sm TGR inh	Shiga toxin inh
COC(=O)C1=C(C)N(Cc2ccco2)C(=O)N[C@H]1c1ccc(Br)cc1	.	-2.3	35.5µM*	-11.8
COc1cc(C(Nc2ccccn2)c2c(NC(=O)c3ccco3)sc(C)c2C)cc(OC)c1OC (centres undefined)	-7.9%	29.1*	-31.1%	76.3*
CC(C)(C)NC(=O)CCc1nnc(Cc2c[nH]c3ccccc23)o1	15.0%	12.1*	?	20.5
COc1ccc(CN2C(=O)NC(=O)/C(=C/c3ccc([N+](=O)[O-])s3)C2=O)cc1	?	-0.7	1.12µM*	-5.1
O=C(Nc1ccccc1F)Nc1ccccc1N1CCCCC1	?	10.0*	-5.1%	11.2
COc1cc(C)ccc1OCCCOc1ccccc1Br	26.1%	64.1*	12.6%	110.2*
COc1cc(NC(=O)CN(c2ccc(C)cc2)S(=O)(=O)c2cccc3nonc23)cc(OC)c1	-14.4%	.	-7.8%	.
Cc1cccc(NC(=O)c2sc3nc(-c4ccccc4)cn3c2C)n1	.	35.8*	?	66.1*
CC1C(=O)N(Cc2ccc([N+](=O)[O-])cc2)c2ccccc2N1C(=O)c1c(F)cccc1F (centres undefined)	35.5µM*	-2.6	4.7%	-7.4
Cc1nnc(SCC(=O)Nc2ccc(-c3nc4ccccc4s3)cc2)s1	0.0%	65.0*	0.6%	38.2*
OCC1OC(n2cnc3c(=S)nc[nH]c32)C(O)C1O (centres undefined)	-12.7%	.	.	.
Cn1c(=O)c2c(-c3ccccc3)n(-c3cccc(C#N)c3)cc2n(C)c1=O	-24.8%	.	-5.1%	.
C=CCOc1ccc(CNc2nccs2)cc1OC	7.3%	26.2*	-2.3%	22.4*
COCC(=O)Nc1nc(-c2ccc(C)cc2)c(C)s1	9.4%	13.5*	-15.6%	34.5*
COc1cc(NC(=O)CCn2cnc3ccccc3c2=O)cc(OC)c1	-13.8%	.	-8.7%	.
O=C(CS(=O)(=O)c1cccc2nsnc12)NCc1ccccc1Cl	-9.9%	.	-2.9%	.
Cc1cc(C(F)(F)F)n2nc(-c3cccs3)cc2n1	12.7%	31.1*	3.6%	39.4*
